Only some compounds are listed: those with a hit (about 22% of all), similar ones and a draw of the others.
Shiga inhibitor: Shiga toxin inhibition; inhibition, % at 38.7 µM; Vero cells, Shiga toxin protein synthesis inhibition reporter; 9.2% of 290,000 active; in the data active = inhibition mostly above about 28%, no sharp cut-off; inactive = mostly below about 43%; also: 0% is about no effect
Pf growth 48h: inhibits P. falciparum growth in the first generation, 48 h; 5.9% of 310,000 active; Potency, µM (top dose mostly 28.7 µM), for inactives: at the highest dose activity change, negative = inhibition, most hits filed as inhibitors; P. falciparum luciferase growth in erythrocytes, 48 h; also: potency is read from the fitted curve at half-maximal effect; % is scaled to controls: 0 for no effect and ±100 for the full control effect
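In quantitative HTS format, infected erythrocytes bearing luciferase-reporter parasites were treated for a single generation at 37 C. Luminescence after adding detection reagent served as the growth measure.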
LmPK inhibitor: LmPK (Leishmania mexicana) enzyme inhibition. purified LmPK, Kinase-Glo ATP luminescence, 1 h. Potency, µM (titrated, usually from 57.5 µM), for inactives: at the highest dose activity change, negative = inhibition, usual class: inhibitors. 0.37% of 290,000 active. AID 1721; also: potency is read from the fitted curve at half-maximal effect; % is scaled to controls: 0 for no effect and ±100 for the full control effect
Target sequence (Q27686 whole entry, looked up): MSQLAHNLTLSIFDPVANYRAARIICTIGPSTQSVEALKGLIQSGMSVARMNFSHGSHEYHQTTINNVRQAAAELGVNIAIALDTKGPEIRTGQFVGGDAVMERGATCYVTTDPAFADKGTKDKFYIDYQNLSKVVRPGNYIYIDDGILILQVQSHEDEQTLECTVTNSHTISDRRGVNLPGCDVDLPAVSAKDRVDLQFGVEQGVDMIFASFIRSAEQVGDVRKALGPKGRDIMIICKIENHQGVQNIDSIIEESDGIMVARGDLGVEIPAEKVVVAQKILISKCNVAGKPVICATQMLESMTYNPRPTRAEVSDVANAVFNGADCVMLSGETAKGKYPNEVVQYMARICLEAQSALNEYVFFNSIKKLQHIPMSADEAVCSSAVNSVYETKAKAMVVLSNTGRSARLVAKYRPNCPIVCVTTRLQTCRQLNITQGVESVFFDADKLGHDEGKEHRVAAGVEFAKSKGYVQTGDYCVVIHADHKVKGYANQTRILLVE
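Kinase-Glo luminescence read after 1 h RT reaction of 0.1 nM LmPK with 0.5 mM PEP and 0.1 mM ADP. Activity scaled between uninhibited and enzyme-free controls.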
Cycloheximide cs: affects cycloheximide protein synthesis inhibition readout, counter-screen | cell reporter, cycloheximide protein synthesis inhibition counterscreen | max response, % | 12% of 300,000 active | AID 2314; in the data active = max response mostly above about 13%, no sharp cut-off; inactive = mostly below about 14%; also: read at 38.3 µM for the half of the compounds with a filed dose; 0% is about no effect
Pf growth 96h: P. falciparum growth inhibition at 96 hours | P. falciparum luciferase reporter growth, 96 h | Potency, µM (titrated, usually from 28.7 µM), for the others: at the top dose activity change, negative = inhibition, actives largely listed as inhibitors | 6.9% of 320,000 active | AID 504834; also: potency is read from the fitted curve at half-maximal effect; % is scaled to controls: 0 for no effect and ±100 for the full control effect
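Readout is luminescence from an integrated firefly luciferase in P. falciparum. Red cells, 2% hematocrit and 0.05% parasitemia final, were cultured with compound through two parasite generations (96 hours) at 37 C, 5% CO2.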
The depositor's hits bear a star; i = inactive; u = inconclusive; x = not tested or not shown; + = active, no number; [ ] = dose if it differs, or a comment. Unless noted, calls follow the shape of the dose curve; as a rule, active = well fitted inhibition curve with a large enough effect; inconclusive = small, poorly fitted or top-dose-only effect, or another doubt; inactive = no such curve, though single readings can be large or run the other way.

SMILES	Shiga inhibitor	Pf growth 48h	LmPK inhibitor	Cycloheximide cs	Pf growth 96h
O=c1[nH]c(CSc2nnc(COc3ccccc3)n2-c2ccccc2)nc2ccccc12	-5.3	-14.6%	-4.1%	1.8	-2.3%
CCn1cc(C2=NC(CCSC)CO2)c2ccccc21 (centres undefined)	42.9	-8.8%	7.6%	18.0*	32.4%
Cc1ccc(S(=O)(=O)N(C)C)cc1NC(=O)COC(=O)Cc1ccsc1	x	-21.0%	x	x	4.6%
CCN1C(=O)S/C(=C/c2cn(C)c3ccccc23)C1=O	43.7*	20.6%	-6.4%	27.1*	u
C/C(CC(=O)Nc1cc(C)cc(C)c1)=N\NC(=O)c1ccccn1	43.2*	46.5%	-3.2%	37.1*	29.1%
COc1ccc2nc(NC(=O)CSc3nnc(C)s3)sc2c1	30.1	56.7%	-2.0%	11.6*	22.4%
CO[C@H]1[C@H](O[C@H]2O[C@@H](C)[C@@H](O[C@@H]3C[C@](C)(O)[C@H](O)[C@H](C)O3)[C@@H](N(C)C)[C@@H]2O)[C@@H](CC=O)C[C@@H](C)[C@@H](O[C@H]2CC[C@H](N(C)C)[C@H](C)O2)/C=C\C=C/C[C@@H](C)OC(=O)C[C@H]1O	x	-6.9%[12.8 µM]	x	x	2.03µM*
Cc1cccc(-c2noc(CCC(=O)NCc3ccco3)n2)c1	17.3	x	2.5%	6.8	5.4%
Cc1nn(CC(=O)c2ccccc2Cl)c(C)c1[N+](=O)[O-]	93.1*	128.8%	u	47.9*	151.0%
N#C/C(=C\c1ccncc1)c1ccccn1	5.8	u	-3.9%	2.4	10.4µM*
O=C(Nc1cccc(C(F)(F)F)c1)c1cccnc1N1CCN(c2ccccc2)CC1	-7.9	0.0%	2.4%	7.6	x
O=S(=O)(c1ccccc1)N1N=C(c2cccs2)CC1c1ccc(F)cc1 (centres undefined)	36.8	u	0.6%	4.5	9.28µM*
Oc1ccc(Cl)cc1C(C#Cc1ccccc1)N1CCOCC1 (centres undefined)	-2.4	u	1.1%	10.0	10.4µM*
COC(=O)c1ccccc1NC(=O)CN1CCC(C(=O)c2ccc3c(c2)OCCO3)CC1	-9.3	7.8%	6.3%	-3.4	1.47µM*
Cc1ccc(-c2nnc(SCC(=O)N(CC(C)C)c3c(N)n(Cc4ccccc4)c(=O)[nH]c3=O)n2N)cc1	-7.0	u	-2.2%	-1.7	0.0%
Cc1ccccc1N1CCN(C2CCCN(C(=O)c3ccsc3)C2)CC1 (centres undefined)	-13.5	-16.0%	0.7%	8.7	u
Cc1ccc(Cl)cc1NC(=S)N(CCCN1CCN(C)CC1)Cc1cccs1	-14.9	0.0%	-1.1%	-3.4	-0.3%
Cc1c(C(=O)OCCOc2ccccc2)[nH]c2c1C(=O)CCC2	46.9*	x	2.3%	29.2*	20.7%
CCC(=O)N/N=C(\C)CC(=O)Nc1ccc2c(c1)OCCO2	18.2	-1.5%	7.0%	1.4	-17.6%
CCC(=O)Nc1ccc(Cl)c(NC(=S)NC(=O)COc2ccccc2)c1	-2.5	25.9%	1.6%	10.1	34.9%
O=C(Nc1nnc(S(=O)(=O)N2CCCCCC2)s1)c1ccccc1F	17.5	11.4%	-6.7%	11.3*	21.4%
COc1ccc(C(=O)Nc2cccc(-c3cc4ccccc4oc3=O)c2)cc1[N+](=O)[O-]	-17.8	13.1µM*	2.5%	-3.0	30.8%
CSCCC(NC(=O)c1ccco1)c1nc2ccccc2[nH]1 (centres undefined)	12.4	-15.5%	-2.5%	0.9	-29.9%
C(=N\Nc1nc2ccccc2[nH]1)/c1cccs1	123.6*	2.94µM*	14.1µM*	69.1*	2.62µM*
O=C(N[C@@H](Cc1ccccc1)C(=O)NCc1ccc(F)cc1)C1CCNCC1	-6.3	16.7%	1.8%	1.1	15.5%
SMILES	Shiga inhibitor	Pf growth 48h	LmPK inhibitor	Cycloheximide cs	Pf growth 96h
FC1(F)C(F)(F)C(F)(F)C2(F)C(F)(F)C(F)(F)C(F)(F)C(F)(F)C2(F)C1(F)F (centres undefined)	x	-3.4%	x	x	-10.0%
O=c1c(CN2CCN(c3ccccn3)CC2)coc2ccccc12	87.0*	34.0%	-3.6%	66.3*	55.2%
O=C(NCCNc1ccc(Cl)cc1[N+](=O)[O-])c1cccnc1	-3.3	-10.4%	2.7%	-3.4	0.9%
COc1ccc(NC(=O)CN(C)C(=O)c2ccc(NS(=O)(=O)c3ccc4[nH]c(=O)[nH]c4c3)cc2)cc1	x	1.7%	x	x	u
N#Cc1ccccc1NC(=O)COC(=O)c1ccc2c(c1)OCCO2	29.2	71.0%	-0.7%	19.3*	34.2%
CC(C)(C)NC(=O)C(c1ccncc1)N(C(=O)c1csnn1)c1cccc2ccccc12 (centres undefined)	7.3	-27.6%	0.4%	5.4	u
Brc1ccc(-c2nnc3sc(CN4CCC5(CC4)OCCO5)cn23)cc1	2.5	6.0%	5.6%	2.4	-19.3%
CC(C)(C)OC(=O)N/N=C/c1cccc([N+](=O)[O-])c1	82.4*	i	7.2%[11.5 µM]	50.1*	u
Fc1ccc(N2CCN(Cc3cc4c(cc3Br)OCO4)CC2)cc1	-20.8	209.3%	2.0%	6.5	u
CCCn1nnnc1SCC(=O)N1CCCc2ccccc21	108.0*	78.3%	-2.3%	47.8*	71.6%
COc1cc2c(c(OC)c1OC)-c1c(cc3c(c1O)OCO3)C[C@@H](C)[C@@H](C)C2	-11.0	u	0.0%	-7.6	10.4µM*
O=C(C[n+]1ccc(-c2cc(C(=O)Nc3cccc(C(F)(F)F)c3)c3ccccc3n2)cc1)c1cccc([N+](=O)[O-])c1	-2.0	u	u	0.8	3.29µM*
O=C(Nc1ccc2c(c1)OCO2)c1cc2nc(C3CC3)cc(C(F)(F)F)n2n1	11.5	10.9%	-0.4%	12.4*	0.0415µM*
Cc1ccc2nc(/C(C#N)=N/O)[nH]c2c1	16.0	u	-2.6%	3.8	13.1µM*
O=C(N/N=C/c1cccc([N+](=O)[O-])c1)c1cnccn1	+	17.0%	-0.5%	15.6	-12.6%
COc1ccc(CCNC(=O)c2[nH]c(C)c(C(C)=O)c2C)cc1OC	0.2	-9.9%	0.2%	-1.4	u
CCOC(=O)CN(C)C(=O)CCc1nnc(-c2ccc(-c3ccccc3)cc2)o1	34.8	u	1.8%	13.0*	-13.4%
O=C(NCC1CCCO1)c1cccc(S(=O)(=O)N(Cc2ccccc2)c2ccccc2)c1 (centres undefined)	x	u	x	x	-2.0%
Cc1ccc2nc(/C(C#N)=C/c3ccc(O)c(O)c3)[nH]c2c1	91.8*	u	-4.5%	59.7*	-2.3%
O=C(c1ccc(F)cc1)c1cnc(Nc2ccccc2)s1	75.2*	124.0%	6.4%	23.4*	241.5%
O=C(NC1CC1)c1ccc(CS(=O)c2ccc(Br)cc2)o1 (centres undefined)	-7.1	16.0%	1.1%	9.9	10.4µM*
O=C1c2ccccc2C(=O)N1CCC#Cc1ccc2cc(CCO)oc(=O)c2c1	x	11.6%	x	x	22.1%
COc1ccc(C(c2nnnn2CC2CCCO2)N2CCC(C(N)=O)CC2)cc1 (centres undefined)	-2.4	9.9%	1.9%	-2.0	-17.3%

High-throughput results as filed in PubChem BioAssay.
